Results published in PubChem BioAssay.
For some of these results: Measured potencies and affinities stand elsewhere. Activity calls are given as the source filed them.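 How the source made its calls, unless noted: active means fluorescence ratio normalized to control raised more than 50% in primary screen plus both repeat runs; inactive means the rest.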

Key:
[1] = test system: TRPC4 beta (transient receptor potential cation channel C4), mouse; experiment: activators of mouse TRPC4 channel, confirmation, cell-based, Fluo4 calcium, HEK293 TRPC4beta/mu-opioid, duplicates, 10 µM (AID 2426); conditions: Fluo4 calcium fluorescence, at 10 µM; active compounds read high
[2] = test system: transient receptor potential cation channel C4 beta (TRPC4), mouse; experiment: activators of mouse TRPC4 channel, confirmation, cell-based, second round, Fluo4, HEK293 TRPC4beta/mu-opioid, 1 µM (AID 2461;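 active means primary screen active and over 50% activation in each of two duplicate runs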); conditions: Fluo4 calcium fluorescence, at 1 µM; active compounds read high
[3] = test system: TRPC4 (transient receptor potential cation channel C4 beta), mouse; experiment: positive allosteric modulators of mouse TRPC4, confirmation, cell-based, second round, Fluo-4, HEK293 TRPC4beta/mu-opioid, 1 µM (AID 2554;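 active means primary screen hit whose fluorescence ratio, in both repeats, exceeds the weak agonist control mean by 3 SD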); conditions: DAMGO EC20, Fluo-4 calcium flux, at 1 µM; active compounds read high
[4] = test system: TRPC4 beta (transient receptor potential cation channel C4), mouse; experiment: positive allosteric modulators of mouse TRPC4, confirmation, cell-based, Fluo-4, HEK293 TRPC4beta/mu-opioid (AID 2555;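 active means primary screen hit whose calcium fluorescence ratio, in both repeats, exceeds the weak agonist control mean by 3 SD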); conditions: DAMGO EC20, Fluo-4 calcium flux, at 10 µM; active compounds read high
[5] = biological target: Short transient receptor potential channel 4 (Mus musculus) (UniProt Q9QUQ5); experiment: inhibitors of mouse TRPC4 channel, confirmation, cell-based, Fluo4, HEK293 TRPC4beta/mu-opioid (AID 2636;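 active means calcium signal cut by more than 3 SD below the full-agonist control yet still positive, in both repeats and the earlier primary screen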); conditions: DAMGO, Fluo4 calcium flux, at 10 µM; active compounds read high
[6] = biological target: Short transient receptor potential channel 4 (Mus musculus) (UniProt Q9QUQ5); experiment: inhibitors of mouse TRPC4 channel, confirmation, cell-based, second round, Fluo4, HEK293 TRPC4beta/mu-opioid, 1 µM (AID 2637;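 active means calcium signal ratio cut to more than 3 SD under the fully stimulated control mean yet still positive, in both repeats and the primary screen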;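 on inhibition: percent of integrated ratio relative to wells lacking test compound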); conditions: Fluo4 calcium flux, DAMGO, at 1 µM; active compounds read high
[7] = biological target: Short transient receptor potential channel 4 (Mus musculus) (UniProt Q9QUQ5); experiment: mouse TRPC4 channel activators, dose response, cell-based, HEK293 TRPC4/mu-opioid, Fluo-4 calcium (AID 434937;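 active means primary screen activator hit with a dose response curve and TRPC4 channel activation at any tested dose; inactive means no activation, no dose response, or not a primary hit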)
[8] = biological target: Short transient receptor potential channel 4 (Mus musculus) (UniProt Q9QUQ5); experiment: TRPC4 positive allosteric modulators, dose response, cell-based, HEK293 TRPC4/mu-opioid, Fluo-4 calcium, EC20 DAMGO (AID 434941;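 active means earlier screen potentiator hit that boosts the TRPC4 ion channel at some dose, with a dose response; inactive means no potentiation, no dose response, or not a prior hit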;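 further: calcium entry triggered by an EC20 dose of DAMGO at the co-expressed mu-opioid receptor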)
[9] = biological target: Short transient receptor potential channel 6 (Mus musculus) (UniProt Q61143); experiment: inhibition of mouse TRPC6 channel, confirmation, selectivity assay for TRPC4 inhibitor project, cell-based, HEK293, membrane potential dye, duplicate (AID 434948;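 active means active in primary screen and both duplicates, each dropping signal beyond three positive-control SD with fluorescence still positive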); conditions: HEK293 TRPC6, membrane potential dye fluorescence, at 10 µM, stimulated with maximal-effect acetylcholine; active compounds read high
[10] = biological target: Short transient receptor potential channel 6 (Mus musculus) (UniProt Q61143); experiment: activation of mouse TRPC6 channel, confirmation, selectivity assay for TRPC4 activator project, cell-based, HEK293, membrane potential dye, duplicate (AID 434950;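 active means membrane potential signal rise above negative control mean plus 3 SD in both duplicates, also active in the earlier TRPC4 screen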); conditions: HEK293 TRPC6, membrane potential fluorescence, at 10 µM; active compounds read high
[11] = biological target: Short transient receptor potential channel 6 (Mus musculus) (UniProt Q61143); experiment: TRPC6 potentiation by TRPC4 potentiator hits, confirmation, selectivity assay for TRPC4 potentiator project, HEK293 cells, membrane potential dye, duplicate (AID 434952;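 active means compound raising the membrane signal above positive-control mean plus 3 SD in both repeats, and a primary screen hit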); conditions: HEK293 TRPC6, membrane potential dye fluorescence, at 10 µM, maximal acetylcholine added after compound; active compounds read high
[12] = biological target: Short transient receptor potential channel 4 (Mus musculus) (UniProt Q9QUQ5); experiment: calcium flux activators in TRPC4/5HT1a cells, counter-screen for TRPC4 activator project, cell-based, second counter screen, HEK293 TRPC4/5HT1a, Fluo-4 (AID 434977;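 active means calcium signal rise above buffer-control mean plus 5 SD in both duplicates, and also a hit in the primary screen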); conditions: Fluo-4 calcium flux, at 10 µM; active compounds read high
[13] = calcium flux inhibitors in TRPC4/5HT1a cells, confirmation, counter-screen for TRPC4 inhibitor project, cell-based, second counter screen, HEK293 TRPC4/5HT1a, Fluo-4 (AID 434978;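 active means primary screen active whose calcium signal fell more than 3 SD beyond the full-serotonin control mean in both duplicate plates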); conditions: Fluo-4 calcium flux, at 10 µM, serotonin added to trigger calcium flux; active compounds read high
[14] = test system: TRPC4 (mouse), co-expressed with 5HT1a in HEK293; experiment: calcium flux potentiators in TRPC4/5HT1a cells, confirmation, counter-screen for TRPC4 potentiator project, cell-based, second counter screen, HEK293 TRPC4/5HT1a, Fluo-4 (AID 434979;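 active means signal rise over 3 SD above mean of control wells given weak agonist, in both repeats and first screen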); conditions: Fluo-4 calcium flux, at 10 µM, serotonin added at its EC20 dose; active compounds read high
[15] = calcium flux activation in mu-opioid HEK293 cells, confirmation, counter-screen for TRPC4 activator project, cell-based, HEK293 mu-opioid receptor line (AID 449723;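 active means hit in primary screen, with calcium signal over 5 SD above buffer well mean in both duplicates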;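 further: counter screen cells carry the mu-opioid receptor alone and lack TRPC4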); conditions: Fluo-4 calcium fluorescence, at 10 µM; active compounds read high
[16] = calcium flux enhancement in mu-opioid HEK293 cells, confirmation, counter-screen for TRPC4 allosteric potentiator project, cell-based, HEK293 mu-opioid receptor line (AID 449724;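 active means calcium signal rise more than 3 SD above the low-dose agonist control mean, in both duplicate plates and the primary screen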); conditions: Fluo-4 calcium flux, at 10 µM, compound added before EC20 DAMGO stimulus; active compounds read high

Measured: inhibition

Short transient receptor potential channel 6 (Mus musculus), sequence (Q61143 whole entry, looked up): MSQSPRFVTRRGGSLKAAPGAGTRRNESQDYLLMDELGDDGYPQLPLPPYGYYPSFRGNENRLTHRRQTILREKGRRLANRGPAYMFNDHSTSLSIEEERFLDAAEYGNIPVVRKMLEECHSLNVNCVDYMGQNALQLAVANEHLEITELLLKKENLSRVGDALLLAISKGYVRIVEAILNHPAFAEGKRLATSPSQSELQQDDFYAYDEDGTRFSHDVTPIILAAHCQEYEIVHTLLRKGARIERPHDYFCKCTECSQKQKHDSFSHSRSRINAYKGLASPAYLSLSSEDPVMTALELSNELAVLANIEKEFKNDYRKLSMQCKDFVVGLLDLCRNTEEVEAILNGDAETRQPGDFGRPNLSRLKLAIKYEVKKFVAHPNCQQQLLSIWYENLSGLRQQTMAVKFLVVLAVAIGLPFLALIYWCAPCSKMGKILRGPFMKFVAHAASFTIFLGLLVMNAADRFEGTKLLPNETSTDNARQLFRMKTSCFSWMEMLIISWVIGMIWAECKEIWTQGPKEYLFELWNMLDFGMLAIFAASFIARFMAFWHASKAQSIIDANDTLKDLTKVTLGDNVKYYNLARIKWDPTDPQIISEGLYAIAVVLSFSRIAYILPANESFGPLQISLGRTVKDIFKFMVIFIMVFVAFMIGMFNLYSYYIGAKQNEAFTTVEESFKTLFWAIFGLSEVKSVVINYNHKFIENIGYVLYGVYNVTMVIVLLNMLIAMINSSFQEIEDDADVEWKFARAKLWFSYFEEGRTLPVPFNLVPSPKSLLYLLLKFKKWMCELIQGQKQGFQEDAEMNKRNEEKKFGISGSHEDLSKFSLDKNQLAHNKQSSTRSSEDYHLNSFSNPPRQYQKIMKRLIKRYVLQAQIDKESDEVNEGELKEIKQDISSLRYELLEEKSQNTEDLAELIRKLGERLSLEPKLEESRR
Short transient receptor potential channel 4 (Mus musculus), sequence (Q9QUQ5 whole entry, looked up): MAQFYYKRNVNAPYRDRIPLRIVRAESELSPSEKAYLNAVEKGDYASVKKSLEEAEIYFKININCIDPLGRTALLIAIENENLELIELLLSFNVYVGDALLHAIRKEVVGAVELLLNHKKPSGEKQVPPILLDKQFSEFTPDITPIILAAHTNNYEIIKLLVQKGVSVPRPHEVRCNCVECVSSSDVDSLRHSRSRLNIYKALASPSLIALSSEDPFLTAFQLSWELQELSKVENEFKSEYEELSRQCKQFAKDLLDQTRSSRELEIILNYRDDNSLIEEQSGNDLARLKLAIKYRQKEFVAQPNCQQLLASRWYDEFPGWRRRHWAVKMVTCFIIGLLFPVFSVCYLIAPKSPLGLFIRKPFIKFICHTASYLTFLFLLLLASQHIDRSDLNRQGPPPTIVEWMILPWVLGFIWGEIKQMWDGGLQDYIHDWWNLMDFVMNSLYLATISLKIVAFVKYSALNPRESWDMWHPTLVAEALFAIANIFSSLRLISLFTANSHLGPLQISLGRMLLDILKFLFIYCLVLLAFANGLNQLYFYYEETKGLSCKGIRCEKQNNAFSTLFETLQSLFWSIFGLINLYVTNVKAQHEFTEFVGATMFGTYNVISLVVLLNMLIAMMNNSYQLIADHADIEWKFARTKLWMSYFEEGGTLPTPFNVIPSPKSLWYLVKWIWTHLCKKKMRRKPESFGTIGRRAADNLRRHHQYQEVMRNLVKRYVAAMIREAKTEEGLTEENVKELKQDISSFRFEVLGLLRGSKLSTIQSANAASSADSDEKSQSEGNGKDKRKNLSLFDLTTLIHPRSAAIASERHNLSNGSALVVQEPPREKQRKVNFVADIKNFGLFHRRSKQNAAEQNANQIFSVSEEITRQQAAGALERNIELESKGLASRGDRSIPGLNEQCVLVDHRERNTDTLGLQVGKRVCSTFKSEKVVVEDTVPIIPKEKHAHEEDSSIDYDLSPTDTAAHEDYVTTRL

COc1ccc(C(=O)Nc2nc(-c3cccs3)cs2)cc1
active: [5] 85% | [13] 36.4%
inactive: all other assays above

CC(C)C(NC(=O)c1ccc(C(C)(C)C)cc1)C(=O)NCC(c1ccccc1)N(C)C (stereo unspecified)
active: [5] 82% | [6] 70%
inactive: all other assays above

OC(COc1ccccc1)CN1C2=NCCCN2c2ccccc21 (stereo unspecified)
active: [5] 84%
inactive: all other assays above

Fc1ccccc1Sc1ccccc1CNC1=NCCN1
active: [5] 93% | [6] 68% | [13] 16.1%
inactive: all other assays above

CC(C)n1c(NCc2c[nH]c3ccccc23)nc2ccccc21
active: [5] 50% | [9] 33.5% | [13] 26.4%
inactive: all other assays above

COc1ccc(C(CNc2ccc(C(F)(F)F)cn2)N(C)C)cc1OC (stereo unspecified)
active: [6] 69%
inactive: all other assays above

Cc1ccc2cc(CN(CCCN3CCOCC3)C(c3nnnn3Cc3ccco3)C(C)C)c(=O)[nH]c2c1C (stereo unspecified)
active: [5] 98% | [6] 72%
inactive: all other assays above

CCCc1nc(SC2CCCC2)c2c(=O)n(C)c(=O)n(C)c2n1
active: [13] 39.1%
inactive: all other assays above

O=C(CSc1nc2ccccc2c(=O)n1CCCO)N1CCc2ccccc21
active: [5] 94% | [6] 67% | [13] 13.1%
inactive: all other assays above

c1ccc(-c2ccccc2OCCOCCN2CCCCC2)cc1
active: [5] 94% | [6] 44% | [13] 33.7%
inactive: all other assays above

CC1CCc2nc(NC(=O)CN3CCN(Cc4ccc5c(c4)OCO5)CC3)sc2C1 (stereo unspecified)
active: [5] 77% | [13] 28.7%
inactive: all other assays above

Cc1nn(C(=O)c2cccc([N+](=O)[O-])c2)c(C)c1Sc1ccccc1
active: [5] 88% | [13] 32.5%
inactive: all other assays above

Cc1cc(CN2CCCC(C(=O)Nc3ccc(-c4nc5ccccc5[nH]4)cc3)C2)n[nH]1 (stereo unspecified)
active: [5] 77% | [6] 61% | [13] 37.2%
inactive: all other assays above

CCCCOc1ccc(CSCCN=C(N)N)cc1
active: [5] 88% | [6] 42% | [13] 40.1%
inactive: all other assays above

O=C(CSc1nc(=O)n(CCN2CCOCC2)c2c1CCC2)Nc1ccc(OC(F)(F)F)cc1
active: [5] 69%
inactive: all other assays above

COc1cc(C(=O)N(CCc2ccccc2)C2=CC3CCC(C2)N3C)cc(OC)c1OC (stereo unspecified)
active: [6] 54%
inactive: all other assays above
